# AmpC detergent – AmpC beta-lactamase inhibition with detergent present. Potency, µM (highest dose often 114 µM), without a hit: at the top dose activity change, negative = inhibition, usual class: inhibitors. P00811. AID 485294. AmpC hydrolysis of nitrocefin, absorbance 480 nm, 0.01% Triton. 0.041% of 370,000 active;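 further: potency means the concentration at half of the fitted maximal effect; 0% = no-compound wells and -100% = no-enzyme wells; nearly all actives have a fitted effect of over 25% in size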
# Target sequence (P00811 whole entry, looked up): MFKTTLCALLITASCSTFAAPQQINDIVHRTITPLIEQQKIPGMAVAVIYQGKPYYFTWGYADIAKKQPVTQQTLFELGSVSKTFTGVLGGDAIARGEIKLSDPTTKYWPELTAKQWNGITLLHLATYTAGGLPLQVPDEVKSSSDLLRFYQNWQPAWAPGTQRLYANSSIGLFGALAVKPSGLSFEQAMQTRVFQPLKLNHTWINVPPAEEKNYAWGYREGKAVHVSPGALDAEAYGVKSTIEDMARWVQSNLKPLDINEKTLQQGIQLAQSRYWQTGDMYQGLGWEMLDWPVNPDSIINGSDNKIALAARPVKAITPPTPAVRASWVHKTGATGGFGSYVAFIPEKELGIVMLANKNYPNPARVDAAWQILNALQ
#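 20 mM phosphate pH 7.0 + 0.01% (detergent screen) or 0.0001% Triton X-100; 5.3 nM AmpC reagent; cpd preinc 15 min RT; nitrocefin (800 uM stock) to start; A480 q20 s × 4 min; Activity was normalised to no-enzyme and no-compound control wells.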
# AMA1 RON2 block – inhibitors of Plasmodium falciparum AMA1-RON2 interaction | 0.2% of 360,000 active | AlphaScreen AMA1-biotinylated RON2 peptide binding | Potency, µM (series often up to 58.2 µM), for the others: at the highest dose activity change, negative = inhibition, most hits filed as inhibitors;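 further: potency means the concentration at half of the fitted maximal effect; 0% = vehicle wells and -100% = peptide control; nearly all actives have a fitted effect of over 45% in size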
#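 AMA1 (3D7) with his tag at 25 nM final met compounds first, then biotinylated RON2 peptide at 25 nM; detection used donor plus acceptor beads, 10 µg/mL apiece, read by AlphaScreen after 30 min at room temperature.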
# Shiga toxin inh – Shiga toxin inhibition. 9.2% of 290,000 active. inhibition, % at 38.7 µM. Vero cells, Shiga toxin protein synthesis inhibition reporter; in the data active means inhibition mostly above about 28%, no sharp cut-off; inactive means mostly below about 43%; further: 0% is about no effect
# AmpC inh no detg – blocks E. coli AmpC beta-lactamase in detergent-free assay; 0.52% of 330,000 active; AmpC nitrocefin hydrolysis, absorbance 480 nm, 0.0001% Triton; P00811; Potency, µM (highest dose often 57.1 µM), for inactives: top-dose activity change, negative = inhibition, usual class: inhibitors; AID 485341;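 further: potency means the concentration at half of the fitted maximal effect; plate controls were no compound for no effect and no enzyme for full effect; nearly all actives have a fitted effect of over 20% in size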
#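 AmpC (5.3 nM in the dispensed reagent) in 20 mM phosphate pH 7.0 with 0.01% (detergent screen) or 0.0001% Triton X-100 was preincubated with compounds for 15 min at room temperature. Nitrocefin was then added from an 800 uM solution, and hydrolysis was followed at 480 nm.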
# SARS PLpro yeast – SARS-CoV PLP inhibition in yeast. AID 485353. 0.19% of 330,000 active. S. cerevisiae expressing SARS-CoV PLpro, growth rescue. Potency, µM (doses to about 32.9 µM), without a hit: at the highest dose activity, positive = growth rescue, hits mostly activators; calls by dose curve; further: potency means the concentration at half of the fitted maximal effect; 0% is about no effect; nearly all actives have a fitted effect of over 55% in size
# CHX counter – affects cycloheximide protein synthesis inhibition readout, counter-screen; cell reporter, cycloheximide protein synthesis inhibition counterscreen; max response, %; 12% of 300,000 active; AID 2314; in the data active means max response mostly above about 13%, no sharp cut-off; inactive means mostly below about 14%; further: read at 38.3 µM for the half of the compounds with a filed dose; 0% is about no effect
# Active calls of the source: *; u = inconclusive; x = no result shown; ! = not confirmed by another sample; [ ] = dose if it differs, or a comment. This excerpt belongs to a sample that is enriched for hits. Unless noted, the call rests on the fitted dose curve; in most records, active means well fitted curve in the direction sought with a large enough effect; inconclusive means small, poorly fitted or top-dose-only effect, or another doubt; inactive means no such curve, though single readings can be large; an effect the other way counts as inactive or inconclusive.
SMILES,AmpC detergent,AMA1 RON2 block,Shiga toxin inh,AmpC inh no detg,SARS PLpro yeast,CHX counter
O=C(N/N=C\c1ccc(OC(=O)c2ccco2)cc1)c1ccc(Cl)cc1,1.1%,-2.8%,-8.1,-22.9%,-1.1%,-1.7
Cc1ccc(CN=c2c([N+](=O)[O-])nn(-c3cccc(Cl)c3)n2O)cc1,u,-17.2%,6.6,-25.0%,-2.8%,8.3
Nn1c(Nc2ccccc2)nc2sc3c(c2c1=O)CCC3,-7.4%,-3.6%,85.6*,2.2%,-6.9%,26.1*
O=C(NCc1cccs1)C1CCC(=O)N(Cc2cccc(C(F)(F)F)c2)C1 (stereo not given),-3.4%,6.3%,7.6,86.2%,4.4%,38.9*
COc1cc(NC(=O)c2noc3c2CCc2ccccc2-3)cc(OC)c1OC,18.8%,x,x,x,x,x
Cn1c(SCC(=O)NCc2ccco2)nnc1-c1c[nH]c2ccccc12,u,14.7%,-13.7,-17.4%,-9.1%,-3.9
COc1ccc(C(=O)COC(=O)/C=C/c2ccccc2)cc1,1.7%,10.9%,5.9,-9.3%,2.2%,-2.0
O=C1NC(=S)SC1=Cc1ccc(F)cc1,x,29.6%,x,x,x,x
Cc1ccc(C(=O)NCC(=O)OCC(=O)N(CC(C)C)c2c(N)n(Cc3ccccc3)c(=O)[nH]c2=O)cc1,u,-2.9%,x,-7.4%,-7.1%,x
C/C(=N\NC(=O)c1ccc(F)cc1)c1ccccn1,-0.9%,-59.8%,97.5*,-0.4%,-3.9%,62.2*
CCCC(=O)Nc1ccc(-c2csc(N/N=C\c3ccncc3)n2)cc1,-8.4%,67.7%,29.7,13.3%,-0.9%,30.9*
CCOC(=O)c1cnc2sc3c(n2c1=O)CCCC3,u,1.7%,92.5*,-46.3%,7.3%,42.7*
O=C(COC(=O)/C=C/c1ccccc1[N+](=O)[O-])Nc1ccc(OCc2ccccc2)cc1,-4.0%,-11.1%,39.3*,-43.4%,0.4%,17.1*
COc1ccccc1-c1cc(C(=O)Nc2cccnc2)no1,-7.3%,5.1%,48.5*,-22.8%,-14.2%,25.2*
O=C(CSc1ncn[nH]1)Nc1ccc2c(c1)CCC2,-5.9%,-8.1%,-13.6,-29.1%,-11.9%,20.1*
COc1ccc(NC(=O)Cn2c(=O)n(-c3ccc(C)c(C)c3)c(=O)c3c4c(sc32)CCCCC4)cc1Cl,20.4%,x,x,x,x,x
O=c1[nH]c(=O)n(CCC2=CCCCC2)c(O)c1/C=N/Nc1ccccc1,-1.0%,-2.2%[2.32 µM],16.3,-9.7%,-2.4%,7.8
O=C(/C=C\c1ccco1)c1ccc(NC(=O)c2ccco2)cc1,1.9%,-1.9%,73.4,6.31µM*,-2.6%,25.6*
O=C(Nc1ccc2c(c1)ncn2-c1ccccc1)c1ccco1,-3.7%,-8.8%,44.8*,-28.4%,-12.1%,38.2*
COc1c(OC(C)=O)ccc(/C=C/c2ccc3cccc(OC)c3n2)c1[N+](=O)[O-],-12.6%,u,41.3*,188.2%,-36.7%,21.8*
COc1ccc(C(=O)/C=C/c2cn(CC(O)CN3CCOCC3)c3ccccc23)cc1 (stereo not given),0.8%,2.4%[11.6 µM],13.2,294.5%,-5.3%,12.5*
CN(Cc1ccccc1)C(=O)COc1ccc(Br)cc1Cl,7.0%,19.1%,38.1,-3.0%,-11.5%,20.3*
CCN(CC)S(=O)(=O)c1ccc(N2CCOCC2)c(NC(=O)c2ccc(F)cc2)c1,-2.4%,-1.3%,11.6,55.7%,2.4%,0.5
Cc1cc(C)n(-c2ccc(C(=O)NCc3ccc4c(c3)OCO4)cc2)n1,-12.0%,-8.9%,-14.5,-11.6%,-1.7%,-5.2
CCOc1ccc(-c2cnc(NCc3cccc(Cl)c3)n2C)cc1,1.2%,x,x,x,x,x
SMILES,AmpC detergent,AMA1 RON2 block,Shiga toxin inh,AmpC inh no detg,SARS PLpro yeast,CHX counter
COc1ccc(OCCCn2cc(/C=C3/C(=N)N4C=C(C)SC4=NC3=O)c3ccccc32)cc1,u,23.6%,35.9*,-27.4%,8.2%,35.0*
CN1CCCN(C(=O)CC2(CC(=O)O)CCCC2)CC1,28.2µM*,2.4%,18.5,-40.4%,-2.3%,0.3
COc1ccc(Nc2nnc(SCC(=O)c3cc4ccccc4o3)s2)cc1,-7.4%,59.0%,10.0,-49.6%,5.7%,6.5
COC(=O)c1ccc(Cn2nnc3sc4c(c3c2=O)CCCC4)cc1,22.6%,x,x,x,x,x
O=C(Nc1cccc(Cl)c1)Nc1nc(-c2ccc(Cl)cc2)cs1,-13.0%,21.6%,17.9,-38.5%,-1.2%,12.6
O=C(OCc1cc2ccccc2[nH]c1=O)c1ccncc1,u,0.2%,-3.7,-9.1%,-9.8%,-2.5
Cc1occc1-c1nnc(SCC(=O)Nc2ccc(F)cc2)n1C,5.7%,-13.2%,-6.3,-3.3%,2.0%,1.8
O=C1OC(c2ccc3c(c2)OCO3)N(C(=O)c2ccc(Cl)c(Cl)c2)c2ccccc21 (stereo not given),-0.4%,-14.8%,117.5*,-58.8%,-25.2%,38.8*
Cn1nc(C(=O)Nc2ccc3c(c2)OCCO3)cc1C(=O)O,-8.7%,-1.9%,19.1,-1.1%,-1.6%,19.5*
CCCCc1nnc(NC(=O)C2CCCO2)s1 (stereo not given),u,-1.4%,53.3*,-25.3%,-0.9%,14.7*
O=C(O)CCn1c(SCCOc2ccccc2F)nc2ccccc21,u,4.2%,5.2,-34.0%,1.8%,18.0*
Cc1cccc(N2CCN(c3cccc(C)c3)C2c2cccnc2)c1,u,u,70.9*,-6.3%,-9.8%,33.6*
O=C(NCC1CCCO1)c1cccc(NC(=O)c2cccs2)c1 (stereo not given),-6.8%,-6.0%,6.7,-13.6%,-0.5%,-1.6
O=C1NC(=O)[C@@H]2C3c4ccccc4C=CN3[C@H](C(=O)c3cccs3)[C@H]12 (stereo not given in full),-10.5%,x,69.1,-22.3%,-5.5%,31.2*
COC(=O)c1csc(C(=O)c2c[nH]c3ccccc23)n1,x,x,41.8*!,x,x,23.2*!
COC(=O)c1cccnc1SCc1ccccc1,-13.3%,21.1%,-5.0,-16.4%,10.1%,-3.4
COc1cccc(C(C)NC(=S)NCc2ccc(Cl)cc2)c1 (stereo not given),-4.0%,8.0%,18.4,-31.5%,0.1%,-4.8
Oc1ccc(/C=C/c2cnccn2)cc1,-1.8%,-1.5%,93.6*,-12.4%,1.6%,34.3*
CCOc1cc(/C=N/Nc2ncnc(Cl)c2N)ccc1O,1.8%,34.0%,56.6*,-21.4%,-13.6%,35.2*
CCCc1nc(SC2CCCC2)c2c(=O)n(C)c(=O)n(C)c2n1,u,2.3%,-3.4,35.5µM*,1.5%,-2.6
CC(C)Oc1ccc(C(=O)Nc2ccc(N3CCN(C(=O)c4ccco4)CC3)cc2)cc1,-6.9%,-17.2%,-9.6,-4.9%,1.5%,-2.8
Cc1ccc(P(=O)(CSC(=N)N)c2ccc(C)cc2)cc1,1.9%,-7.8%,40.8,-50.9%,6.9%,-2.3
c1ccc(-n2nnc3ccccc32)nc1,u,3.3%,66.6*,-1.3%,-5.2%,25.6*
O=C(CNC(=O)c1ccccc1)N/N=C/c1cc(Br)ccc1O,0.0%,45.8%,-12.0,-39.5%,13.9%,-5.3

# Assay outcomes from PubChem BioAssay.
